For 39 compounds, inhibition results are on record in ChEMBL document CHEMBL3433997, “St. Jude Leishmania screening dataset” (2016).

In one assay the target is Hexose transporter 1 (Plasmodium falciparum) (UniProt O97467). As to the kind of experiment: ST_JUDE_LEISH: Cytotoxicity at 2uM final concentration against transgenic Leishmania Mexicana promastigotes LmPfHT that are glucose transport deficient and complemented with the Plasmodium falciparum hexose transporter. Activity is measured by DNA content using SYBR green in vitro. Format: functional.
As a reminder, the inhibition is the change of the read-out against control, counted positive when it falls. For `CCNc1cc(C(=O)N[C@@H](Cc2ccccc2)[C@H](O)CNC2(CC)CC2)cc(N2CCCCS2(=O)=O)c1`, the inhibition turned out to be 2.01%. `O=S(=O)(c1cccc(C(F)(F)F)c1)N1CCC(CO)(Cc2cccc(C(F)(F)F)c2)CC1`: the inhibition was found to be 6.86%. In the case of `CN(C)c1ccc(-c2ccc(C(=O)NC3CCN(Cc4cccc(C(F)(F)F)c4)CC3)s2)cc1`, the inhibition is 6.03%. Turning to `Cc1cccc(NC(=O)NC2CCN(CCCCCNC(=O)/C=C/c3ccc(Cl)c(Cl)c3)CC2)c1`, the inhibition was 3.83%. Same read-out and setting: with `O=C(N[C@@H](Cc1ccccc1)C(=O)O)c1cc(-c2ccc(F)cc2)no1.O=C(N[C@@H](Cc1ccccc1)C(=O)O)c1conc1-c1ccc(F)cc1` the figure was 6.76%; with `O=C(Nc1ccc(C(F)(F)F)cc1)Nc1ccccc1N1CCNCC1`, 1.1%. With `CCOC(=O)NCC(=O)Nc1cccc(-c2cccc(-c3nc4cc(C(F)(F)F)ccc4[nH]3)c2)c1`, the inhibition was 0.35%. Take `CC(=O)Oc1cc(C)ccc1C1CCN(CCCCNC(=O)c2ccc(-c3ccc(C(F)(F)F)cc3)cc2)CC1`: the inhibition is 2.04%. In the case of `CN(C)CCNC(=O)N1CCCN(c2ncnc3cc(-c4ccccc4)sc23)CC1`, the inhibition came to 5.39%.

`CCCOc1ccc(-c2nonc2NC(=O)c2cccc(OC)c2)cc1OCCC`: the inhibition was 10.9%. Turning to `CC1CCc2sc(-c3nnc(SC(C)C(=O)NC4CC4)o3)cc2C1` (centres undefined), the inhibition came to 1.65%.

The next assay deals with Glucose transporter (Leishmania mexicana) (UniProt O61059). The experiment in a line: ST_JUDE_LEISH: Cytotoxicity at 2uM final concentration against transgenic Leishmania Mexicana promastigotes LmGT2 that are glucose transport deficient and complemented with the L. Mexicana glucose transporter 2. Activity is measured by DNA content using SYBR green in vitro. Format: functional.
Take `CCOc1cc(NCCSCc2nc[nH]c2C)nc2ccccc12`: the inhibition is -3.84%. On the same count and under the same terms, under `CN1CCCC1CCOc1ccc2c(c1)N(C(=O)Nc1cc(Br)cc(C(F)(F)F)c1)CC2` (centres undefined) stands -2.02%; under `O=C(NC1CCCCCC1)C1CCCN(C(=O)c2ccc(O)c(-c3ccc(Cl)c(Cl)c3)c2)C1` (centres undefined), 2.57%. Regarding `COc1cc(NC(=O)Nc2cccc3ccccc23)c(OC)cc1Cl`, the inhibition was found to be 3.81%. The same measure, in the same setting: under `Cc1cccc2nc(-c3ccc(-c4ccc(NC(=O)NCc5cccc(F)c5)cc4)s3)[nH]c12` stands 5.43%; under `CC(C)(C)c1ccc(C(=O)Nc2cccc(Nc3c(C(=O)NCc4cccc(C(F)(F)F)c4)cnc4c(O)cccc34)c2)cc1`, 9.37%; under `CCNc1cc(C(=O)N[C@@H](Cc2ccccc2)[C@H](O)CNCCc2cc(OC)cc(OC)c2)cc(N2CCCCS2(=O)=O)c1`, 10%. On to `CC(C)NCc1ccc(-c2cccc(-c3nc4cc(C(F)(F)F)ccc4[nH]3)c2)cc1`, for which the inhibition was found to be 4.16%. For the compound `COc1ccc(-c2ccc(CNCc3ccsc3)cc2)cc1S(=O)(=O)NCCN1CCCC1`, the inhibition is -2.28%. For `O=C(COc1ccccc1)Nn1cnc2ccccc21`, the inhibition amounted to 0.3%. The same measure, in the same setting: with `COc1ccc(-c2cnn3ccc(Nc4cc(OC)c(OC)c(OC)c4)nc23)cc1OC` the figure was 9.46%.

As to `COc1ccc2nccc(N3CCC(O)(CCNCc4ccc5c(n4)NC(=O)CO5)CC3)c2n1`, the inhibition was determined as 2.81%. Same read-out and setting: with `COc1ccc2nccc([C@@H](O)CN3CCC(NC(=O)C(c4cc5ccccc5o4)N4CCC(Cc5ccccc5)CC4)CC3)c2c1` (some centres undefined) the figure was 2.23%; with `Cc1cnn(-c2cccc(C(=O)NC3CCC(CCN4CCc5ccc(C#N)cc5CC4)CC3)c2)c1` (centres undefined), -0.22%. For `Cc1cccc(-c2ccc(NC(=O)C3CCN(Cc4cccc(O)c4)CC3)cc2)c1`, the inhibition was -0.58%. As to `O=C(Nc1cccc(C(F)(F)F)c1)c1cccc2nc(C(F)(F)F)[nH]c12`, the inhibition was found to be 15%. Turning to `O=C(c1csc(-c2cccnc2)n1)N1CCc2cc3nccc(N4CCN5CCC[C@H]5C4)c3cc21`, the inhibition stood at 5.59%. With `Cc1nnnn1-c1ccc(C(=O)N2CCC3(CC2)CN(Cc2ccc(Cl)c(Cl)c2)C(=O)O3)cc1`, the inhibition was 6.87%. Same read-out and setting: with `CCCCCCn1ccc2c3c(N)nc(N)nc3ccc21` the figure was 102%; with `Clc1ccc(Cn2nc(Br)nc2Br)c(Cl)c1`, -4.56%. `Cc1cc(N[C@@H](Cc2ccccc2)C(=O)NCCc2ccccc2)nc(NCC2CCCCC2)n1`: the inhibition worked out at 1.29%. `Cc1cccc2nc(-c3ccc(-c4ccc(CN5CCCCC5)cc4)s3)[nH]c12`: the inhibition is 3.32%. Same read-out and setting: under `COc1ccccc1CCNc1nc(C)cc(NCCC(=O)NCCOc2ccccc2)n1` stands 2.01%; under `CCCCCCN1CCCN(Cc2ccc(C(=O)Nc3ccc(Cl)cc3)cc2)CC1`, 12.5%; under `Cn1cnc(CCNC(=O)c2ccc(-c3cccc(-c4nc5cc(C(F)(F)F)ccc5[nH]4)c3)cc2)c1`, 5.89%.

Take `O=C(/C=C/c1ccc(Cl)c(Cl)c1)NCCCCCN1CCC(NC(=O)Nc2cccc(F)c2)CC1`: the inhibition was 2.29%. Turning to `C=CC[C@@H](C(=O)OCC)[C@@H]1[C@@H](N(CC=C)C(=O)OC(C)(C)C)CCN1C(=O)OCc1ccccc1`, the inhibition was found to be 1.42%. Turning to `CCN(CC)CCN(Cc1ccc(-c2ccc(C(F)(F)F)cc2)cc1)C(=O)Cn1c(CCc2cccc(F)c2F)cc(=O)c(C)c1C`, the inhibition is 3.62%.
